Results as given in PubChem BioAssay (NCI).
This is part of a sample that, as a whole, favours compounds with a hit. Of some 83,000 tested, about 20% had one in any assay.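 Interpretation: 100, growth as untreated; towards 0, rising growth inhibition; 0, no net growth; 0 to -100, cell death. Compounds scoring below 10 were considered active.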 Unmarked numbers belong to inactive results. Activity calls are given as the source filed them.

tested on: MCF7 breast; assay: NCI-60 one-dose screen, 48 h (100 = growth as untreated, 0 = no growth, -100 = all killed); details: 10 µM unless noted
Experimental: Growth inhibition of the MCF7 human tumor cell line is measured as a screen for anti-cancer activity. Cells are grown in 96 well plates and exposed to the test compound for 48 hours. Compounds are tested at a single concentration, which is 10^-5 M for most compounds. The reported endpoint is percent growth (GI% or GIPRCNT), where numbers from 0 - 100% represent growth inhibition, and numbers from -100% - 0 represent cell death. For example, a value of 40 represents 60% growth inhibition. A value of 0 means no net growth occurred over the course of the experiment. A value of -40 indicates 40% of cells at the beginning of the experiment died by the end of the experiment. A value of -100 means all cells are dead at the end of the experiment.
NCI-60 Human Tumor Cell Lines Screen was performed using the standard one-dose NCI protocol, which is described in more detail at https://dtp.cancer.gov/discovery_development/nci-60/default.htm.
Compounds with GIPRCNT values below 10 were considered active. Activity score was based on GIPRCNT using the following formula: […]
Score is 0 for GIPRCNT values of 100 or above, 50 for GIPRCNT values of 0, and 100 for GIPRCNT values of -100.

Structure (SMILES) | growth
CCOC(=O)c1cc(C(=O)c2cc(OC)c(OC)c(OC)c2)n2c1ccc1ccccc12 | 12.1%
COc1ccc2[nH]c(=O)c3c4ccccc4cn3c2c1 | 17.1%
CCOC(=O)c1c(NS(=O)(=O)c2ccc(C)cc2)sc2c1CCC1(C2)OCCO1 | 93.2%
COc1ccc(-c2cc(-c3ccccc3)nc(SCCCC(=O)NO)n2)cc1OC | 4.19% (active)
COc1ccc(C2=C(c3cc(OC)c(OC)c(OC)c3)C(=O)CC2)cc1 | 16.3%
CCOC(=O)c1cn2c3c(cc(C)cc3c1=O)C(=O)/C(=C/c1ccccc1)C2 | 86.7%
COc1cc(Nc2ncccc2C(=O)NCc2cn(Cc3cccc(Oc4ccccc4)c3)nn2)cc(OC)c1 | 18.3%
Oc1ccc(Cl)cc1-c1cc(-c2ccc(F)cc2)n[nH]1 | 15.8%
COc1cc(-c2nn(-c3cccc(NC(=O)c4ccc(N5CCOCC5)c(C(F)(F)F)c4)c3)cc2-c2ccncc2)ccc1Cl | 8.85% (active)
CCCCCCCCCCCCNC(=O)[C@H]1CSC(c2cc(Br)cs2)N1 (stereo not given in full) | 49%
CCOC(=O)CN1/C(=N/c2sc3c(c2C(=O)OCC)CCN(C(=O)OCC)C3)SC(=O)/C1=C\C(=O)OC | 49.3%
CCCCC(CC)OC(=O)C(Br)CC (stereo not given) | 102%
COc1ccc(NC(=O)c2cc(OC)c(OC)c(OC)c2)cc1O | 24%
COc1cc(/C=C/C(=O)c2c(C)nc3ccccc3c2C)ccc1OCCCCOc1cc2c(cc1OC)C(=O)N1CCC[C@H]1C=N2 | -86% (active)
Cc1csc(NC(c2ccc(Br)cc2)c2c(C)nc3ccccn23)n1 (stereo not given) | 83.3%
CO[C@H]1NC(=O)N(S(=O)(=O)c2ccc(Cl)cc2)[C@@H]1OC | 99.4%
Cc1c(C(=N)C(C#N)C#N)c(=N)oc2c1ccc1ccccc12 | 57.9%
COc1ccc(/C=N\NC(=O)CN2CCN(c3cc4c(cc3F)c(=O)c(C(=O)N/N=C/c3ccc(OC)c(OC)c3)cn4C3CC3)CC2)cc1OC | -4.9% (active)
O=c1[nH]c(-c2ccccc2)nc(CN2CCCCC2)c1O | 104%
COc1ccc(-c2nc(/C=N/Nc3cc(C)nc4ccc(Cl)cc34)c(C)o2)cc1 | -80.2% (active)

Structure (SMILES) | growth
CC(C)(C)OC(=O)NC(CSCc1ccccc1)C(=O)ON1C(=O)CCC1=O (stereo not given) | 98.4%
CC(C)(C)N1CCC1C(N)=O (stereo not given) | 104%
O=C(/C=C\c1cccc([N+](=O)[O-])c1)/C=C/c1cccc([N+](=O)[O-])c1 | 19%
Cc1csc(NC(c2ccccc2)c2c(C)nc3ccccn23)n1 (stereo not given) | 94.6%
COC(=O)c1cc2cc(-c3ccc(OC)cc3)cnc2[nH]1 | 15.9%
C=C[C@@H]1C[C@@H]2Cc3cc(Cl)ccc3N1O2 | 112%
CC(=O)Oc1cccc(S(=O)(=O)n2cc(C(=O)C(=O)Nc3ccncc3)c3ccccc32)c1 | 79.5%
CN(C)CCN1C(=O)c2ccc3c4c(ccc(c24)C1=O)C(=O)N(CCN=C=S)C3=O | -67.7% (active)
C=C(C)[C@@H]1C[C@@H]2Cc3cc(Cl)ccc3N1O2 | 100%
COc1ccc(/C=C(\C#N)c2cc(OC)c3c(c2)OCO3)cc1 | 17.4%
COc1cc(/C=N\NC(=O)CN2CCN(c3cc4c(cc3F)c(=O)c(C(=O)N/N=C/c3cc(OC)c(OC)c(OC)c3)cn4C3CC3)CC2)cc(OC)c1OC | 7.55% (active)
O=S(=O)(NCCNc1nccc(-c2c(-c3ccc(F)cc3)nc3sccn23)n1)c1ccc(F)cc1 | 30.9%
COc1ccc(Nc2ncccc2C(=O)NCc2cn(Cc3cccc(Oc4ccccc4)c3)nn2)c(OC)c1 | 25%
COc1ccc(-c2c(N)n[nH]c2-c2cc3c(c(OC)c2OC)OCO3)cc1 | 101%
COc1ccc(C2C(C#N)=C(N)Oc3c2ccc2ccccc32)cc1 (stereo not given) | 13.2%
O=C(Nc1cccc(-n2cc(-c3ccncc3)c(-c3ccc(Cl)c(O)c3)n2)c1)Nc1cc(C(F)(F)F)cc(C(F)(F)F)c1 | 2.71% (active)
C=C(C)[C@@H]1C[C@H](O)Cc2cc(F)ccc2N1 | 103%
CC12CCC3C4(C)COC(c5ccco5)OC4CCC3(C)C1CC(C1=CCOC1=O)O2 (stereo not given) | 98.9%
COc1ccc(/C(C#N)=C/c2cc(OC)c(OC)c(OC)c2)cc1 | 18.6%
CCOC(=O)NNC(=S)Nc1ccccc1 | 100%
